Assay results published in PubChem BioAssay (NCI).
Compounds without any hit were thinned out: in the full panel of roughly 79,000, 15% have a hit. Rule as the data show it: active = growth inhibition above about 70%; inactive = the rest.

Legend:
[1] = NCI Yeast Anticancer Drug Screen. Data for the rad50 strain (AID 155);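 also: 0% = growth of vehicle-only cultures of the same strain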; settings: S. cerevisiae rad50 strain growth inhibition; at 50.0 µM; hits give high values
Procedure, shortened: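 Vehicle-treated cultures provide the reference for the growth inhibition reported for compound-exposed, repair-deficient yeast.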

[2] = NCI Yeast Anticancer Drug Screen. Data for the mec2-1 strain (AID 157); settings: S. cerevisiae mec2-1 strain, at 50.0 µM, hits give high values
Procedure, shortened: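 Cells of the genetically defined mec2-1 yeast strain are incubated with test compound. Inhibition of growth is calculated against vehicle-treated controls.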

[3] = NCI Yeast Anticancer Drug Screen. Data for the sgs1 mgt1 strain (AID 161);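 also: 0% = growth of cultures given vehicle only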; settings: S. cerevisiae sgs1 mgt1 strain, at 50.0 µM, hits give high values
Procedure, shortened: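 Mutant yeast exposed to compound; growth scored against vehicle-only wells.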

[4] = NCI Yeast Anticancer Drug Screen. Data for the cln2 rad14 strain (AID 165);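 also: 0% = growth equal to vehicle treated cultures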; settings: S. cerevisiae cln2 rad14 strain, at 50.0 µM, hits give high values
Procedure, shortened: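 The screen exposed genetically defined yeast (cln2 rad14) to test compounds and scored growth inhibition relative to vehicle-treated controls.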

[5] = NCI Yeast Anticancer Drug Screen. Data for the bub3 strain (AID 167); settings: S. cerevisiae bub3 mutant strain, at 50.0 µM, hits give high values
Procedure, shortened: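 Mutant yeast screening strain plus compound; vehicle-treated cultures serve as the 0% inhibition reference.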

[6] = NCI Yeast Anticancer Drug Screen. Data for the mlh1 rad18 strain (AID 175); settings: S. cerevisiae mlh1 rad18 strain growth inhibition; at 50.0 µM; hits give high values
Procedure, shortened: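 Compound-treated yeast growth, normalised to vehicle controls. Strain bears defined DNA repair mutations.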

Measured: growth inhibition

C=CCN(CC=C)/N=N/c1nc[nH]c1C(N)=O
inactive: [1] 28.1% | [2] 8.55% | [3] 14.7% | [4] 5.75% | [5] -5.55% | [6] 22.1%

C/C(CC(=O)Nc1ccc(NC(=O)C/C(C)=N\NC(N)=O)cc1)=N/NC(N)=O
inactive: [1] 3.5% | [2] -23.9% | [3] -4.65% | [4] 11.1% | [5] -14.1% | [6] 6.75%

CC(NC(=O)CCl)c1ccccc1 (stereo not given)
inactive: [1] 23.7% | [2] -12.2% | [3] -12.9% | [4] 14.4% | [5] 4.25% | [6] 36.4%

CC(=O)OCC1OC(n2cccnc2=O)C(OC(C)=O)C1OC(C)=O (stereo not given)
inactive: [1] -0.55% | [2] 2.75% | [3] 2.25% | [4] 7.8% | [5] 8.7% | [6] 0.9%

O=C(O)/C=C/C(=O)Nc1ccccc1NC(=O)/C=C/C(=O)O
inactive: [1] 15.2% | [2] 16.2% | [3] 31.2% | [4] 27.8% | [5] 19.9% | [6] -1.9%

N=C(N)C(N=Nc1ccccc1)C(=N)N (stereo not given)
inactive: [1] -25.4% | [2] -7.45% | [3] -22.1% | [4] -33.5% | [5] -25.5% | [6] -16%

O=C(O)C(Nc1ccccc1)c1ccccc1 (stereo not given)
inactive: [1] 13.4% | [2] 3.75% | [3] 9.45% | [4] -21.9% | [5] 4.65% | [6] -6.95%

COc1cc(N=C(N)N=C(N)N)c2ncccc2c1
inactive: [1] -3.1% | [2] -18.1% | [3] -11.9% | [4] -41% | [5] -3.75% | [6] -13.2%

CN(C)/C=N/c1nc2ncn(CCOC(=O)c3ccccc3)c2c(=O)[nH]1
inactive: [1] -20.6% | [2] -24.6% | [3] 11.3% | [4] 10.6% | [5] -11.4% | [6] -20.9%

COC(=O)C(N)Cc1ccc(OCc2ccccc2)cc1 (stereo not given)
inactive: [1] -0.8% | [2] 5.2% | [3] -2.25% | [4] -4.25% | [5] 24.4% | [6] -5.35%

COC1(c2ccc(C)cc2)c2cccc3cccc(c23)C1(O)c1ccc(C)cc1 (stereo not given)
inactive: [1] 18.6% | [2] 15.6% | [3] 12% | [4] 21.6% | [5] -4.15% | [6] 9.9%

COC(=O)CCS/C=C/C(=O)O
inactive: [1] 11.1% | [2] -8.6% | [3] -2.4% | [4] -34.4% | [5] 4.25% | [6] 4.35%

Cc1cc2c(=O)cc(-c3ccncc3)oc2c(C(=O)O)c1C
inactive: [1] 20.7% | [2] 0.2% | [3] -10.3% | [4] 20.5% | [5] 26.9% | [6] -5.5%

Nc1cccc(NC(=O)c2cccc(N)c2)c1
inactive: [1] 9.8% | [2] -4.75% | [3] 2.2% | [4] 10.4% | [5] 11.4% | [6] 18.1%

COC(=O)CCC(=O)c1ccc2c(c1)CCC2
inactive: [1] -3.25% | [2] -26.2% | [3] 17.2% | [4] 3% | [5] 33.5% | [6] 7.65%

O=C(NCN1CCOCC1)Nc1ccccc1
inactive: [1] 8% | [2] 0.6% | [3] -1.65% | [4] -24.2% | [5] -6.55% | [6] 2.05%

O=NN(CC(=O)O)c1ccc2ccccc2c1
inactive: [1] 2.55% | [2] -7.3% | [3] 13.8% | [4] -39.5% | [5] -14.9% | [6] -2.85%

Cc1cc(=O)[nH]c(NNC(C#N)c2ccccc2O)n1 (stereo not given)
inactive: [1] -19.3% | [2] -27.9% | [3] -22.1% | [4] -12% | [5] 1.5% | [6] -34.8%

O=C1CSC2=NC3=C(COC/C3=C\c3ccc(Br)cc3)C(c3ccc(Br)cc3)N12 (stereo not given)
inactive: [1] 7.05% | [2] 14.3% | [3] 39.1% | [4] 18.9% | [5] 33.6% | [6] 33.1%

Cc1ccc(S(=O)(=O)OCCN(CCO)c2cn(C(c3ccccc3)(c3ccccc3)c3ccccc3)c(=O)n(C(c3ccccc3)(c3ccccc3)c3ccccc3)c2=O)cc1
inactive: [1] -2.1% | [2] 17.8% | [3] 3.7% | [4] -6.8% | [5] -4.3% | [6] 24.3%
